Screens from PubChem BioAssay.
This excerpt belongs to a sample that is enriched for hits.
Shiga inhibitor – Shiga toxin inhibition; AID 2315; 290,000 compounds, 9.2% hits; Vero cells, Shiga toxin protein synthesis inhibition reporter; inhibition, % at 38.7 µM; in the data active means inhibition mostly above about 28%, no sharp cut-off; inactive means mostly below about 43%
RE007 growth inh – less growth of the S. pombe RE007 Vpr strain. S. pombe RE007 Vpr strain, BacTiter-Glo ATP luminescence, 24 h. Potency, µM (highest dose often 92.2 µM), hits mostly inhibitors. 360,000 compounds, 0.21% hits. AID 651644; active means well fitted falling curve with a large enough effect; inconclusive means small, poorly fitted or top-dose-only effect; inactive means no such curve, though single readings can be large or run the other way; further: nearly all actives have a fitted effect of over 50% in size
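Fission yeast RE007 carrying one integrated HIV-1 vpr copy, seeded at OD 0.01 in PMG+AL medium with 23 nL pinned compound. Grown 24 h at 30 degrees; viability read by BacTiter-Glo luminescence after 5 min.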
Tb PYK inh – blocks Trypanosoma brucei pyruvate kinase | Q57TT1 | TbPYK enzyme, Kinase-Glo Plus ATP luminescence, 45 min | Potency, µM (highest dose often 76.8 µM), actives largely listed as inhibitors | 410,000 compounds, 0.12% hits; further: nearly all actives have a fitted effect of over 50% in size
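ADP (130 uM final) triggers the TbPYK reaction after compound addition; incubation is 45 min at room temperature. Kinase-Glo Plus is then added and luminescence imaged. Normalized data are fitted to concentration-effect curves.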
Giardia FBPA inh – Giardia lamblia aldolase inhibition | Potency, µM (doses to about 59.6 µM), usual class: inhibitors | AID 2451 | 290,000 compounds, 0.71% hits | purified Giardia FBPA | A8B2U2; further: nearly all actives have a fitted effect of over 55% in size
Target sequence (A8B2U2 whole entry, looked up): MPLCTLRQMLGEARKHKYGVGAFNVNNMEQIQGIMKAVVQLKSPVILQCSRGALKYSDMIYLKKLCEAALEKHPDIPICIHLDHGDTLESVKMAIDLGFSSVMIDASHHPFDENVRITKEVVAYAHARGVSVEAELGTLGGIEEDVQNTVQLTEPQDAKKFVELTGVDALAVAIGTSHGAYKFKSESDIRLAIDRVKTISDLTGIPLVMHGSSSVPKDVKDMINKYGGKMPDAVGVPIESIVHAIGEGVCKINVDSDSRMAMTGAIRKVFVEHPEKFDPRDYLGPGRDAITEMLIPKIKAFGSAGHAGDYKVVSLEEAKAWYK
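40 nM FBPA preincubated 10 min at RT with compound (up to 57.5 uM final), then substrate plus GAPDH/TPI/NAD/arsenate coupling and diaphorase/resazurin added. Fluorescence read after 20 min at RT, 525/598 nm.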
CHX counter – affects cycloheximide protein synthesis inhibition readout, counter-screen; cell reporter, cycloheximide protein synthesis inhibition counterscreen; max response, %; 300,000 compounds, 12% hits; in the data active means max response mostly above about 13%, no sharp cut-off; inactive means mostly below about 14%; further: read at 38.3 µM for the half of the compounds with a filed dose
LmPK inh – blocks Leishmania mexicana pyruvate kinase activity. Q27686. purified LmPK, Kinase-Glo ATP luminescence, 1 h. Potency, µM (highest dose often 57.5 µM), usual class: inhibitors. 290,000 compounds, 0.37% hits. AID 1721
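In 50 mM imidazole pH 7.2 with 7 mM MgCl2, LmPK (0.1 nM) turned over PEP (0.5 mM) and ADP (0.1 mM) for 1 h at room temperature. Luciferase read-out of ATP.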
A number is an active result; [ ] = dose if it differs, or a comment. Unless noted, the call rests on the fitted dose curve; in most records, active means well fitted curve in the direction sought with a large enough effect; inconclusive means small, poorly fitted or top-dose-only effect, or another doubt; inactive means no such curve, though single readings can be large; an effect the other way counts as inactive or inconclusive.

COc1ccc(CNC(=O)c2cnc3sc(N4CCCCCC4)nn3c2=O)cc1 was read as Tb PYK inh inactive.
Screening COc1cc(C2C=C(C(=O)O)Nc3ncnn32)ccc1O (configuration not stated) returned Tb PYK inh inactive.
Screening CCC(=O)Nc1ccc(CC)cc1-c1nc2ccccc2n(CC(=O)Nc2ccccc2C)c1=O returned Tb PYK inh inactive.
`COC1CCCN(C(=O)c2ccc3oc(Cc4ccc(Cl)cc4)nc3c2)C1` (configuration not stated) gave Shiga inhibitor inactive, RE007 growth inh inactive, Tb PYK inh inactive, CHX counter inactive and LmPK inh inactive.
Screening c1ccc(SCc2cn3cccnc3n2)nc1 returned Shiga inhibitor inactive, RE007 growth inh inactive, Tb PYK inh inactive, Giardia FBPA inh inactive, CHX counter inactive and LmPK inh inactive.
Cc1cccc(-c2nc(C#N)c(NC3CCCCC3)o2)c1 was read as Shiga inhibitor 168.1, RE007 growth inh inactive, Tb PYK inh inactive, Giardia FBPA inh inactive, CHX counter 49.9 and LmPK inh inactive.
COc1cccc(NCc2nnc3n2CCCCC3)c1 was read as Tb PYK inh inactive.
For c1ccc(-c2csc(-n3cccn3)n2)cc1 the results were Shiga inhibitor inactive, RE007 growth inh inactive, Tb PYK inh inactive, Giardia FBPA inh inactive, CHX counter 50.8 and LmPK inh inactive.
`CCCCOc1ccc(C(=O)N2CCN(CCc3ccncc3)CC2)cc1` gave Tb PYK inh inactive.
`CCOc1cccc2sc(N(Cc3cccnc3)C(=O)C3CCCCC3)nc12` gave Tb PYK inh inactive[15.4 µM].
Screening CCC(=O)Nc1cccc(-c2csc(-c3ccccc3)n2)c1 returned Shiga inhibitor 62, RE007 growth inh inactive, Tb PYK inh inactive, Giardia FBPA inh inactive, CHX counter 54 and LmPK inh inactive.
COc1cc(C2N=C(c3ccccc3)NO2)cc(Br)c1O (configuration not stated) was read as Shiga inhibitor inactive, RE007 growth inh inactive, Tb PYK inh inactive, Giardia FBPA inh inactive, CHX counter 10.2 and LmPK inh inactive.
`Cc1ccc(S(=O)(=O)Nc2ccc(C(=O)N3CCCC3)cc2)c(C)c1NS(C)(=O)=O` gave Shiga inhibitor inactive, RE007 growth inh inactive, Tb PYK inh inactive, Giardia FBPA inh inactive, CHX counter inactive and LmPK inh inactive.
`O=C(N/N=C/c1sc(=O)n(Cc2ccc(Br)cc2)c1Cl)c1ccco1` gave Shiga inhibitor inactive, RE007 growth inh inactive, Tb PYK inh inactive, CHX counter 22 and LmPK inh inactive.
Nc1nc(-c2cc3c(cc2Cl)OCCO3)cs1 was read as Shiga inhibitor 44, RE007 growth inh inactive, Tb PYK inh inactive, Giardia FBPA inh inactive, CHX counter 40 and LmPK inh inactive.
COc1ccc(-c2nc(C)c(CCNS(=O)(=O)c3cc(C)c(C)cc3C)s2)cc1 was read as Tb PYK inh inactive.
c1ccc(-c2ccc(-c3cnc4n3CCCCC4)cc2)cc1 was read as Shiga inhibitor inactive, RE007 growth inh inconclusive, Tb PYK inh inactive, Giardia FBPA inh inactive, CHX counter 22 and LmPK inh inactive.
`CC(C)CSC1=NSC2=NC(=O)/C(=C\c3ccccc3)C(=N)N12` gave Shiga inhibitor 77, RE007 growth inh inactive, Tb PYK inh inactive, Giardia FBPA inh inactive, CHX counter 38 and LmPK inh inactive.
For O=C(O)c1cccc(-c2nc3ccccc3[nH]2)c1 the results were Shiga inhibitor 32.2, RE007 growth inh inactive, Tb PYK inh inactive, Giardia FBPA inh inactive, CHX counter 26.7 and LmPK inh inactive.
CC(C)(CO)NCc1cccc(OCc2ccc(Cl)cc2)c1 was read as Shiga inhibitor active, RE007 growth inh inactive, Tb PYK inh inactive, Giardia FBPA inh inactive, CHX counter inactive and LmPK inh inactive.
Cc1ccc2nc(SCC(=O)Nc3cccc(S(=O)(=O)NC4=NCCCCC4)c3)[nH]c2c1 was read as Shiga inhibitor inactive, RE007 growth inh inactive, Tb PYK inh inactive, Giardia FBPA inh inactive, CHX counter inactive and LmPK inh inactive.
Screening COc1ccccc1NCCC(=O)OCC(=O)Nc1ccccc1F returned RE007 growth inh inactive and Tb PYK inh inactive.
Screening O=C(COc1ccccc1Cl)NC1CC1 returned Shiga inhibitor 92.2, RE007 growth inh inactive, Tb PYK inh inactive, CHX counter inactive and LmPK inh inactive.
For O=C(COc1ccccc1)NC(=S)N1CCc2ccccc21 the results were Shiga inhibitor 38.5, RE007 growth inh inactive, Tb PYK inh inactive, Giardia FBPA inh inactive, CHX counter 39.6 and LmPK inh inactive.
`CCn1c(/C=C/c2ccccc2)nc2ccccc2c1=O` gave Shiga inhibitor inactive, RE007 growth inh inactive, Tb PYK inh inactive, Giardia FBPA inh inactive, CHX counter inactive and LmPK inh inactive.
For CCOC(=O)c1ccc(NC(=O)N(CC)CC)cc1 the results were Shiga inhibitor 62, RE007 growth inh inactive, Tb PYK inh inactive, Giardia FBPA inh inactive, CHX counter 37 and LmPK inh inactive.
`COc1ccccc1CNC(=O)c1ccc(N2Cc3cccc(OC)c3Oc3ncccc32)s1` gave Tb PYK inh inactive.
S=C(NCCc1ccccn1)Nc1cccc(Cl)c1 was read as Shiga inhibitor inactive, RE007 growth inh inactive, Tb PYK inh inactive, Giardia FBPA inh inactive, CHX counter inactive and LmPK inh inactive.
`c1ccc(CSCc2nc3ccccc3[nH]2)cc1` gave Shiga inhibitor 74, RE007 growth inh inactive, Tb PYK inh inactive, Giardia FBPA inh inactive, CHX counter 62 and LmPK inh inactive.
COc1cccc(-n2c(Cn3nc(C(F)(F)F)cc3C)n[nH]c2=S)c1 was read as Shiga inhibitor inactive, Tb PYK inh 4µM, Giardia FBPA inh inactive, CHX counter inactive and LmPK inh inactive.
Screening COCCn1c(C)cc(O)c(C(c2ccccc2OC)N2CCN(c3ccccc3)CC2)c1=O (configuration not stated) returned Tb PYK inh inactive.
O=C(NC(=S)N1CCN(Cc2ccc3c(c2)OCO3)CC1)c1ccc(Cl)cc1 was read as Shiga inhibitor inactive, RE007 growth inh inactive, Tb PYK inh inactive, Giardia FBPA inh inactive, CHX counter 15 and LmPK inh inactive.
Cc1[nH]c2ccccc2c1C(=O)COC(=O)C1CCC1 was read as Shiga inhibitor inactive, RE007 growth inh inactive, Tb PYK inh inactive, Giardia FBPA inh inactive, CHX counter 23.1 and LmPK inh inactive.
